Six molecules from PubChem BioAssay can be followed below.

A short description of experiment [1]: modulation of C. elegans fzo-1 (AID 1259413).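 Further: fzo-1 mutant C. elegans worms in liquid wells.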 The following applies: C. elegans fzo-1 modulator screen, mean read-out; stronger effect = higher value.
Experiment [2] in a line: P. berghei load reduction in hepatocytes – cell-based, HepG2, luciferase luminescence, HepG2 viability, primary screen (AID 624349; in the data active means parasite load remaining mostly below about 12%, no sharp cut-off; inactive means mostly above about 10%;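 further: 100% = mean of DMSO negative control wells on the same plate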). The note with it: P. berghei liver stage in HepG2, luciferase luminescence, concentration not given here; parasite load remaining: stronger effect = lower value; viability: measured here: HepG2 viability without parasites.
The nature of experiment [3]: signal quenchers or enhancers, Cy5 substrate/SSB – biochemical, NIH Clinical Collection, E. coli SSB, artefact control for HCV NS3 helicase inhibitor project (AID 743268). The note with it: Cy5-oligo bound E. coli SSB, fluorescence interference.
For experiment [4], the system named is Hepatitis C virus NS3 helicase. Briefly: blockers of NS3h binding to DNA – biochemical, fluorescence polarization, NIH Clinical Collection, primary screen (AID 743270). The following applies: NS3 helicase binding to Cy5-dT15 DNA, stronger effect = higher value, concentration not given here.
Experiment [5] deals with Single-stranded DNA-binding protein (Escherichia coli (strain K12)) (UniProt P0AGE0). Briefly: SSB-ssDNA binding inhibitors – biochemical, fluorescence polarization, NIH Clinical Collection, counter-screen for HCV NS3 helicase inhibitor project (AID 743271; in the data active means inhibition above about 28%). The note with it: E. coli SSB-DNA binding, stronger effect = higher value, concentration not given here.
A short description of experiment [6]: compounds distorting NS3 helicase fluorescence signal – biochemical, NIH Clinical Collection, artefact control for HCV NS3 helicase inhibitor project (AID 743272).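 Further: HCV NS3 helicase with a Cy5 labelled single stranded DNA probe.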 The following applies: fluorescence interference counterscreen, HCV NS3 helicase assay; stronger effect = lower value. Background: Counterscreens check selectivity or assay interference.
For experiment [7], the system named is Neuropilin-2 / VEGF-C interaction (human). Nature of the experiment: small molecules blocking Neuropilin-2/VEGF-C interaction – biochemical, microplate binding format, z-score (AID 743281). The following applies: microplate NRP2/VEGF-C binding assay; stronger effect = lower value.
The nature of experiment [8]: viability loss with induced miR-34 in A549 – imaging, A549 dox-inducible miR-34, nuclei and caspase counts, primary screen (AID 1347080;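 active means compounds whose cell count with miR-34 switched on is under 0.7 times the count with it off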). The following applies: A549 miR-34 inducible, Hoechst nuclei count, 48 h.
Experiment [9] can be described thus: galactose survival enhancers in mitochondrial complex I cybrids – cell-based, galactose medium, ATP luminescence, primary screen (AID 1645843;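 active means z-score of at least 1.8 in each of two replicates, scored against plate mean and spread of sample wells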;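 further: positive z means more ATP and so rescue of galactose-driven cybrid death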). The note with it: complex I mutant cybrid cells, 72 h, stronger effect = higher value.
Experiment [10] in a line: compounds altering circadian rhythm period length – cell-based, LOPAC library, luminescence reporter (AID 2774).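 Further: values are relative to mean of DMSO wells on each plate.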 The note with it: circadian reporter cells, at 7 µM, actives lie on both sides.
Experiment [11] is described as follows: compounds altering viability of human ES cells (AID 493140).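 Further: cells exposed to compounds for four days before counting.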 The following applies: human embryonic stem cell survival screen; stronger effect = higher value.
Experiment [12] relates to Hepatitis C virus NS3 helicase. Briefly: blockers of NS3h binding to ssDNA – biochemical, fluorescence polarization, LOPAC1280 library, primary screen (AID 687035; in the data active means inhibition above about 37%). The note with it: Purified HCV NS3 helicase, Cy5-dT15 ssDNA binding fluorescence polarization; stronger effect = higher value; concentration not given here. In general terms: Fluorescence polarisation rises when a labelled molecule tumbles more slowly, as on binding a larger partner.

A short description of experiment [13]: compounds altering Cy5-DNA-NS3h complex signal – biochemical, LOPAC1280, artefact control for HCV NS3 helicase inhibitor project (AID 687037). The following applies: Cy5-DNA-NS3h complex fluorescence interference counterscreen.
The subject of experiment [14] is Aerobactin synthetase IucA (Klebsiella pneumoniae). Nature of the experiment: inhibition of K. pneumoniae IucA enzyme – biochemical, Tocris library, absorbance (AID 1345561).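 Further: 100% = enzyme without compound and 0% = no enzyme.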 The following applies: purified IucA enzyme assay, absorbance (OD) read-out; stronger effect = lower value;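 tested at 8 µM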.
Experiment [15] can be described thus: blockers of cellular phospholipid synthesis – cell-based, LOPAC library, screen 4, primary screen (AID 1347384). The note with it: animal cells, phospholipid biosynthesis inhibition screen; at 10 µM.
The nature of experiment [16]: MELAS cybrid and Rieske KO viability enhancers – cell-based, MELAS cybrids, Rieske KO mouse fibroblasts, CellTiter-Glo, primary screen (AID 1508586;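 active means mean z-score across replicates of 1.96 or higher in either the MELAS or the Rieske mutant cell line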;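 further: z relative to plate mean and SD of compound and empty wells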). The note with it: low glucose. A general note: Cellular ATP, detected with luciferase, serves as a proxy for viable cell number.
The target in experiment [17] is NAD(+) hydrolase SARM1 (Homo sapiens) (UniProt Q6SZW1). Briefly: blocking NAD cleavage by SARM1 SAM-TIR – cell lysate, NAD-Glo luminescence (AID 1508614;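 active means compound whose remaining NAD level is above about 45 nM, limit read from the data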). The following applies: SAM-TIR HEK293T lysate NADase, at 1 µM, stronger effect = higher value.
Sequence of NAD(+) hydrolase SARM1 (Homo sapiens) (Q6SZW1 whole entry, looked up, the tested form may be a part): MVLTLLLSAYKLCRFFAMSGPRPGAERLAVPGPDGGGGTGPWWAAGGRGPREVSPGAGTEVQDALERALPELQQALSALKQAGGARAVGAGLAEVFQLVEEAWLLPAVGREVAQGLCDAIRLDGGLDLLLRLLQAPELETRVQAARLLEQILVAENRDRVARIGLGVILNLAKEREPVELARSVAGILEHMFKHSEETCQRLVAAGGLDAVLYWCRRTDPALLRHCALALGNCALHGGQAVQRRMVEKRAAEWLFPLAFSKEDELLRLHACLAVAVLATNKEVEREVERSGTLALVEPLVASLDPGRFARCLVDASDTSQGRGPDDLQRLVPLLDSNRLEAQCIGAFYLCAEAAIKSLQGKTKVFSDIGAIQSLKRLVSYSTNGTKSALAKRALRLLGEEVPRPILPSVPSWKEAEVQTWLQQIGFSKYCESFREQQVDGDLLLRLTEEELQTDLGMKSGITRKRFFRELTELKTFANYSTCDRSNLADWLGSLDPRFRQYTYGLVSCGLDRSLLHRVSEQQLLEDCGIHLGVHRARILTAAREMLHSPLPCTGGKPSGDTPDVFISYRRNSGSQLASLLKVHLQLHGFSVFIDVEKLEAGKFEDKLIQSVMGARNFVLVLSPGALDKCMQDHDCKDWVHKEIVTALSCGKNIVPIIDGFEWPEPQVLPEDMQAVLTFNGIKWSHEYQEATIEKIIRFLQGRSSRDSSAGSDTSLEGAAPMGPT
The target in experiment [18] is Mitogen-activated protein kinase 7 (Homo sapiens) (UniProt Q13164). Nature of the experiment: Gal4-ERK5 driven luciferase induction – cell-based, HTS, primary screen (AID 1508626;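 active means luciferase signal above three times the same-plate solvent-only control wells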;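 further: luciferase driven by Gal4-ERK5 fusion binding five Gal4 sites before minimal TATA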). The note with it: HeLa Gal4-ERK5 transactivation, 18 h, at 5 µM, stronger effect = higher value.
Sequence of Mitogen-activated protein kinase 7 (Homo sapiens) (Q13164 whole entry, looked up, the tested form may be a part): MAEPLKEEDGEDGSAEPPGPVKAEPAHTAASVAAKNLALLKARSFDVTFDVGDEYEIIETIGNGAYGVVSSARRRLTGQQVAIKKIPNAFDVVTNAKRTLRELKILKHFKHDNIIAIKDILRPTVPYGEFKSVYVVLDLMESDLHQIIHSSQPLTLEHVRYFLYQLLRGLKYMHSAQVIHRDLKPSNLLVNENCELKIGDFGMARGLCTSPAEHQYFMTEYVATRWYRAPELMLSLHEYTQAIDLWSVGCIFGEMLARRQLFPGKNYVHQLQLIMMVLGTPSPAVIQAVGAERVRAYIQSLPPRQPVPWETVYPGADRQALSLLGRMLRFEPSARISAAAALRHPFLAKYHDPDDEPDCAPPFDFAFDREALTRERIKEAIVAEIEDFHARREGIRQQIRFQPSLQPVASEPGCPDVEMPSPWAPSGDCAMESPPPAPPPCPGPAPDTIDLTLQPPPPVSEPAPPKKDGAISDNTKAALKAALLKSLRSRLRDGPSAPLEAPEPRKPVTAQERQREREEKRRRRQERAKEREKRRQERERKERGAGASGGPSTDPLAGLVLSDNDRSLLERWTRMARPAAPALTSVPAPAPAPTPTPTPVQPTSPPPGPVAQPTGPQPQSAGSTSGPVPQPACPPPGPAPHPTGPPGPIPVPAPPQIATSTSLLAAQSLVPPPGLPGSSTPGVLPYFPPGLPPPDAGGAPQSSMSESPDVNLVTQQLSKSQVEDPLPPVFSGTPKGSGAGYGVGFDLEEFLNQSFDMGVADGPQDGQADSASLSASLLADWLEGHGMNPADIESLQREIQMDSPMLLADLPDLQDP
[19] abbreviates: stronger effect = lower value, cell number ratio, induced over uninduced.
[20] abbreviates: measured here: relative caspase fold change +Dox/-Dox.
Setting [21] is: measured here: total cells with miR-34 induction, stronger effect = lower value.
[22] abbreviates: measured here: total cells without miR-34 induction.

“And” between values parts separate entries of the source, which are not always exact repeats. Identical values can stand only once. The source made the active and inactive calls. Unless noted, how the calls were made is not given here.

Turning to `CC12C=CC(=O)C=C1CC[C@@H]1[C@@H]2C(=O)CC2(C)[C@H]1CC[C@]2(O)C(=O)CO` (some centres not stated), the mean signal in experiment [1] was 237 (inactive).

For `OC[C@H]1O[C@@H](n2cnc3c(NC4CCCC4)nc(Cl)nc32)[C@@H](O)C1O` (some centres not stated), the parasite load remaining in experiment [2] was 65.4% (inactive). In addition, the viability (commonly a read-out of living cells in per cent, often relative to untreated cells) in experiment [2] worked out at 67.2%. In addition, the fluorescence ratio in experiment [3] is 0.94 (inactive); in [6] it was 0.97 (inactive). Further, the inhibition – broadly, the relative decrease from the control value, in per cent – in [4] is -2.84% (inactive); in experiment [5], -1.97% (inactive). Also, in [7], the z-score was -0.619 (inactive). In addition, the mean signal in experiment [1] is 256 (inactive).

`CC(C)C[C@H](NC(=O)[C@@H](COC(C)(C)C)NC(=O)[C@H](Cc1ccc(O)cc1)NC(=O)[C@H](CO)NC(=O)[C@H](Cc1c[nH]c2ccccc12)NC(=O)[C@H](Cc1cnc[nH]1)NC(=O)[C@H]1CCC(=O)N1)C(=O)N[C@H](CCCN=C(N)N)C(=O)N1CCC[C@@H]1C(=O)NNC(N)=O`: the mean signal in experiment [1] was 236 (inactive).

With `CCCN1CC(CSC)CC2c3cccc4[nH]cc(c34)CC21` (configuration not stated), the call in [7] was inactive. For the same molecule, in [1], the mean signal was 184 (inactive). For the same molecule, the fold change in experiment [8] (setting [19]) was 0.922 (inactive); in experiment [8] (setting [20]) it was 1.17. The results for the cell count in [8] (setting [21]) and in experiment [8] (setting [22]) were 9040 and 9810, respectively. In experiment [9], the z-score was -0.235 (inactive).

Regarding `CN1[C@@H](CC(=O)c2ccccc2)CCC[C@H]1C[C@H](O)c1ccccc1`, in experiment [10], the period change is -0.145 h (inactive). Also, the survival in experiment [11] was 11.3 (inactive). For the same molecule, in experiment [2], the parasite load remaining was 59.5% (inactive) and 70.7% (inactive) and 71% (inactive). In addition, in [2], the viability is 108% and 77.1% and 78.1%. In addition, the inhibition is 0% (inactive) in experiment [12], 0.4% (inactive) in [4] and -0.1% (inactive) in experiment [5]. In addition, in experiment [13], the fluorescence ratio (interference) is 1 (inactive). The fluorescence ratio in [3] and in experiment [6] was 1.03 (inactive) throughout. Besides, the z-score was -0.358 (inactive) in [7]; -0.54 (inactive) and -0.495 (inactive) in experiment [9]. The mean signal in experiment [1] is 245 (inactive). Also, the remaining activity (as a rule, the signal under treatment as a percentage of the control signal) in experiment [14] is 122% (inactive). Besides, the fold change in experiment [8] (setting [19]) was 1.06 (inactive) and 0.859 (inactive) and 0.83 (inactive); in experiment [8] (setting [20]), 0.866 and 1.18 and 1.23. Moreover, the cell count was 11200 and 9030 and 8370 in [8] (setting [21]); 10500 and 10100 in experiment [8] (setting [22]). Further, the result in [15] was inactive.

Turning to `COCC1=C(C(=O)OC(C)OC(=O)OC(C)C)N2C(=O)[C@@H](NC(=O)/C(=N\OC)c3csc(N)n3)[C@H]2SC1` (some centres not stated), the molecule was classed as inactive in experiment [7]. In [1], the mean signal was 270 (inactive). Further, the z-score in experiment [16] (MELAS cybrid survival, CellTiter-Glo 48 h, stronger effect = higher value) is -0.0637 (inactive); in experiment [16] (Rieske KO mouse fibroblast survival, CellTiter-Glo 72 h), -0.177. Further, in experiment [17], the remaining NAD was 10 nM (inactive). Besides, the luciferase signal in experiment [18] was 40 AU (inactive).
